Assay outcomes as filed in PubChem BioAssay.
This is a sample that favours compounds with a hit; in the whole collection about 7.9% have one here.
LASV entry inh: inhibitors of Lassa virus binding or cell entry. Lassa virus pseudotype entry inhibition, cell reporter. Potency, µM (top dose mostly 37.9 µM), usual class: inhibitors. actives 1.2% (n = 300,000); calls by dose curve; tested in HEK293 cells; further: nearly all actives have a fitted effect of over 50% in size
Marburg entry inh: Marburg virus entry inhibition; Potency, µM (titrated, usually from 37.8 µM), hits mostly inhibitors; AID 540276; actives 1.8% (n = 300,000); Marburg virus pseudotyped entry inhibition, cell reporter; calls by dose curve; tested in HEK293 cells
FMDV antiviral: antivirals against foot and mouth disease virus; FMDV antiviral cell-based qHTS; Potency, µM (titrated, usually from 57.9 µM), actives largely listed as inhibitors; actives 1.2% (n = 410,000); AID 1159524; calls by dose curve; tested in HEK293T cells; further: read-out not given here; nearly all actives have a fitted effect of over 45% in size
HCV inh: blocks hepatitis C virus; Huh7.5.1 HCVcc-Cre infection, luciferase reporter, 44 h; Potency, µM (doses to about 41.8 µM), usual class: inhibitors; actives 3.4% (n = 340,000); active means well fitted inhibition curve with a large enough effect; inconclusive means small, poorly fitted or top-dose-only effect, or another doubt; inactive means no such curve, though single readings can be large or run the other way
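Infectious HCV cell culture screen: compound-treated cells (1,000/well, pre-plated 4 h) are infected with HCVcc-Cre at roughly 0.5 moi and grown 44 h. Infection is quantified by luciferase signal after 15 min substrate incubation at room temperature.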
HCMV inh: blocks human cytomegalovirus replication; AID 1259415; activity change, negative = inhibition, % at 57.5 µM; actives 4.5% (n = 410,000); HFF cells, HCMV-luciferase reporter, 72 h; active compounds read low; in the data active means activity change below about -60%; inconclusive means no clear call, values can overlap the other calls; inactive means above about -39%
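Cell-based, HFFs, 1000 cells/well, 16 h 37C; cpds in DMSO + HCMV-luc, MOI 1 PFU/cell; 72 h 37C; OneGlo luminescence after 5 min RT; norm. to buffer vs Salinomycin 10uM.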
Numbers stand for hits; 0 = inactive; ? = inconclusive; - = not tested or not shown; [ ] = dose if it differs, or a comment.

SMILES	LASV entry inh	Marburg entry inh	FMDV antiviral	HCV inh	HCMV inh
CCc1ccc(S(=O)(=O)N(C(=O)c2ccncc2)c2ccc3oc(C)c(C(=O)OC)c3c2)cc1	?	?	0	-	-64
O=C1c2ccccc2C(=O)c2c(Nc3ccc(CCO)cc3)ccc(O)c21	-	0	0	?	0
CCCCc1ccc(NC(=O)CSc2nc(=O)n3cc(C)ccc3n2)cc1	0	0	0	0	-67
COc1cc2c(cc1OC)C(c1ccccc1)N(C(=O)c1ccccc1)CC2 (configuration not stated)	-	-	0	?	-60.5
CC(CNC(=O)c1ccc2c(c1)OCO2)c1ccc([N+](=O)[O-])cc1 (configuration not stated)	0	0	0	0	-63
O=C(NCC1CCOCC1)c1ccc(-c2ccc(F)c(F)c2)c2ccoc12	-	-	?	-	0
Cc1ccc(NS(=O)(=O)c2c(C)nc3sc(C)cn3c2=O)c(C)c1	0	-	0	-	0
Cc1ccc(S(=O)(=O)N2CCOCC2)cc1NC(=O)COc1ccccc1Cc1ccccc1	?	?	?	13µM	?
COC(=O)c1c(C(=O)OC)c2c3cc(OC)c(OC)cc3ccn2c1C(=O)OC	?	0	-	-	-
CCN1C(=O)/C(=C2/Sc3ccccc3N2CC)S/C1=N\c1ncn[nH]1	?	?	0	?	?
Cc1nc(SCC(=O)NCc2ccccc2)c2c(=O)n(C)c(=O)n(C)c2n1	-	-	32µM	0	0
COc1cccc(C(=O)NNc2c3ccccc3nc3ccccc23)c1	0	0	0	?	?
O=C(COc1ccc(S(=O)(=O)NC2CCCCC2)cc1)N1CCN(c2cccc(Cl)c2)CC1	?	?	?	7.08µM	-90.5
COC(=O)c1ccc(S(=O)(=O)N2CCc3ccccc32)cc1	?	2.5µM	0	0	0
COc1ccc(Oc2c(Cl)cnn(-c3ccc(C)cc3)c2=O)cc1	?	10µM	0	?	0
Cc1ccc(CSc2nnc(SCC(=O)N/N=C/c3c[nH]c4ccccc34)s2)cc1	?	?	0	0	-73.5
Cc1ccc(Nc2c(-c3ccc(N4CCOCC4)cc3)nc3ncccn23)c(C)c1	0	?	0	?	0
CC(C)N1C(=O)C[C@H](S(=O)(=O)c2ccccc2)[C@H]1c1ccccc1	-	-	-	-	0
CCOC(=O)c1cnc(-n2nc(C)cc2C)nc1Oc1ccc(C(=O)OC)cc1	?	0	0	0	0
Cc1ccc(CNS(=O)(=O)c2cc(C(=O)Nc3ccc(C(C)C)cc3)ccc2F)cc1	0	-	0	-	0
CCOc1cc(/C=C2/C(=O)ON=C2C)cc(Br)c1O	-	-	?	0	0
Cc1cc(Nc2ccccc2)nc(-c2ccccc2O)n1	0	0	0	0.631µM	0
COc1ccc(C(=O)NCCc2ccc(Cl)cc2)cc1S(=O)(=O)N1CCCCC1C (configuration not stated)	-	-	0	8.9µM	?
COc1cc(-c2cc(C(=O)Nc3ccc(S(N)(=O)=O)cc3)c3ccccc3n2)cc(OC)c1OC	?	0	0	?	0
O=C1[C@H]2[C@H]3[C@H](O)[C@H](O)C/C(=N\OC[C@@H](O)COCc4ccco4)[C@H]3CC[C@H]2C(=O)N1Cc1ccccc1	-	0	-	-	-
SMILES	LASV entry inh	Marburg entry inh	FMDV antiviral	HCV inh	HCMV inh
COc1ccc(S(=O)(=O)NCc2ccc(C(=O)N3CCN(Cc4ccccc4)CC3)cc2)cc1	-	-	?	31.6µM	?
CCOc1ccc(Sc2cc(C(=O)NCCCOC)c3ccccc3n2)cc1	0	-	?	-	?
O=c1c2c(-c3ccccc3)csc2ncn1/N=C/c1cccc([N+](=O)[O-])c1O	0	?	0	0	0
COc1cc(Br)cc(C(=O)N2CCc3ccccc32)c1OC	-	-	0	-	0
Cc1c(Nc2nc3ccccc3n3c(C)nnc23)cccc1C(=O)O	0	-	0	-	0
COc1ccc(Cn2cnc3cnc(-c4cc(OC)c(OC)c(OC)c4)cc32)cc1OC	-	-	-	-	0
CC(C)=CCN1C(=O)[C@]2(O[C@H](C)CC3=CCCC32)c2c(Br)cccc21 (some centres not stated)	-	0	-	-	-
CC(=N)C1=C(O)CC(c2ccccc2)CC1=O (configuration not stated)	0	0	0	0	-99
O=C(Nc1ccc(NC(=S)NC(=O)c2ccco2)cc1)c1ccccc1	0	?	0	?	0
C[n+]1ccc(/C=C/c2c[nH]c3ccc(F)cc23)cc1	-	-	?	1µM	-96.7
